Structures are written as SMILES. Inconclusive results are not listed. Entries that show only a call come without a potency. The source made the active and inactive calls. Calls come from the whole dose curve; as a rule, active = well fitted inhibition curve with a large enough effect; inconclusive = small, poorly fitted or top-dose-only effect, or effect the other way; inactive = flat fitted curve, though single readings scatter.
Potency is the fitted concentration of half-maximal effect.

Chain of Ubiquitin carboxyl-terminal hydrolase 2 (Homo sapiens) (O75604 whole entry, looked up): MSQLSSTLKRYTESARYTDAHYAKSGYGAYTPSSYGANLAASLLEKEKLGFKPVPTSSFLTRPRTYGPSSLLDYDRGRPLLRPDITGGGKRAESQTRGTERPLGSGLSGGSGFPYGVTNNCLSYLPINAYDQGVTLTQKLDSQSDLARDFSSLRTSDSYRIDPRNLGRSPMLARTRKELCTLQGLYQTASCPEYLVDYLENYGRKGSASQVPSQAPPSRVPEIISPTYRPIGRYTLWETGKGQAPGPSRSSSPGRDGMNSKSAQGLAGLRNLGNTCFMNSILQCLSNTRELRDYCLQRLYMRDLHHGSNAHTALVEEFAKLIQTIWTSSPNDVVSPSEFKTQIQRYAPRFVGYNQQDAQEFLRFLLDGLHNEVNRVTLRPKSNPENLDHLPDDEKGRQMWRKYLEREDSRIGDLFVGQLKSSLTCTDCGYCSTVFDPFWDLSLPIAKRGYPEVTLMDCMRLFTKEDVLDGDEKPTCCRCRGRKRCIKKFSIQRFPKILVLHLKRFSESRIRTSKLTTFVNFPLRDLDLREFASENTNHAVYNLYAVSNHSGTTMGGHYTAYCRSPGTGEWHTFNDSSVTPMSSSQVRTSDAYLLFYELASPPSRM

The target in the assay is Ubiquitin carboxyl-terminal hydrolase 2 (Homo sapiens) (UniProt O75604). Put plainly: Confirmation Assay for Inhibitors of Ubiquitin-specific Protease USP2a Using CHOP2 as the Reporter. Note: nearly all actives have a fitted effect of over 55% in size. The settings on record: USP2 core, Ub-CHOP2 coupled reporter fluorescence; series mostly up to 38.3 µM. In outline:
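USP2 core (10 nM final) was preincubated with compound for 30 min at RT in Tris-HCl pH 8.0, CaCl2, beta-mercaptoethanol, CHAPS. Ub-CHOP2 and reporter substrate (25 nM final each) were added, and fluorescence (Ex 485/Em 531 nm) was read after 60 min.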
Consider `COC(=O)c1cc2sc(Cl)cc2n1Cc1nc(-c2ccccc2)oc1C`, for which the Potency entry is “inactive”. To `C=CC#CC[N+]1(CC#Cc2ccccc2)CCOCC1` belongs 3.69 µM (active); to `Nc1c(C(=O)NCC2CCCO2)sc2nc3c(c(-c4ccco4)c12)CC/C3=C\c1ccco1` (stereo not drawn), 4.14 µM (active).

Consider `CCC(C)(C)n1nnnc1C(c1ccc(C)cc1)N1CCCC1` (stereo not drawn), for which the Potency result was “inactive”. Turning to `O=C(CN1CCC(O)CC1)N1c2ccccc2C=Cc2ccccc21`, the Potency entry is “inactive”.

Turning to `CCC(=O)c1ccc(OCC(=O)NC2CCN(Cc3ccccc3)CC2)cc1`, the Potency result is “inactive”. With `Cc1cccc(NC(=O)NCc2ccc3c(c2)cc(C)n3C)c1` the entry was “inactive”; with `O=C(O)CP(=O)(c1ccccc1)c1ccccc1`, “inactive”. Take `CCC1SC2=NC(C)=C(C(=O)OCCOC)C(c3ccc(C(=O)OC)cc3)N2C1=O` (stereo not drawn): the Potency result is “inactive”. Turning to `O=C(Nc1ccc(Oc2ccc(Cl)cc2)cc1)c1ncn[nH]1`, the Potency result was “inactive”. With `CC(C)(C)C(=O)Nc1c2c(nc3c1CCC3)CCCC2`, the Potency result was “inactive”.

As to `Nc1cc(=O)[nH]c(SCc2cccc(Cl)c2)n1`, the Potency entry is “inactive”. With `COc1ccc(S(=O)(=O)N(C)CC(=O)Nc2cccc(C(C)=O)c2)cc1Cl` the entry was “inactive”; with `C[C@H](CO)N1C[C@H](C)[C@@H](CN(C)S(=O)(=O)c2cccs2)Oc2c(NC(=O)Nc3ccc4c(c3)OCO4)cccc2C1=O`, “inactive”.

On to `c1ccc(-c2nc3nc4ccccc4nc3n2Cc2ccco2)cc1`, for which the Potency result was “inactive”. With `Nc1c(C(=O)Nc2ccc(Cl)cc2)oc2ccccc12` the entry was “inactive”. With `O=C1Nc2ccccc2SC(c2ccccc2)C1O` (stereo not drawn), the Potency is 13.1 µM (active). In the case of `CC1=CC(C)(C)N(C(=O)c2ccccc2)c2ccccc21`, the Potency result was “inactive”.

(Values after PubChem BioAssay AID493168 (National Center for Advancing Translational Sciences (NCATS), 2011).)
